Tgondii IFNg: inhibitors of Toxoplasma gondii growth with IFN-gamma; Toxoplasma gondii growth in IFN-gamma-treated host cells; hits give low values; activity change, negative = inhibition, % (concentration not given with the values); actives 3.8% (n = 69,000); in the data active means activity change below about -70%, passing the limit was not always enough;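 further: host cells are HeLa cells infected with Toxoplasma gondii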
An asterisk follows results filed as active; ! = not confirmed by another sample. This is one part of a sample in which hits are shown more often than they occur.

SMILES | Tgondii IFNg
CC(C)c1nccc(CN2CCN(S(=O)(=O)c3ccccc3)CC2)n1 | 3.6
c1ccc2c(Cc3c[nH]c4ccccc34)c[nH]c2c1 | 10.1
CCOC(=O)c1cc(C)nc2c1c(=O)n(Cc1nc(-c3ccc(OC)cc3)oc1C)c(=O)n2C | -23.8
Cc1cccc(-c2ncc(CN3CCCC(Cn4ccnc4C)C3)cn2)c1 (centres undefined) | -6.3
FC(F)(F)c1cc(NC(=S)Sc2ccc(Cl)cc2)cc(C(F)(F)F)c1 | -22.2
CCn1c(=O)c(-c2nc(-c3cccc(F)c3)no2)c(O)c2ccc(F)cc21 | -55.1
CCc1[nH]c2ccc(CNc3cc(COC)ncn3)cc2c1C | -78.1*
COCCc1ncc(CN(Cc2ccncc2)Cc2ccc3c(c2)OCO3)cn1 | -71.3*
Cc1ncc(CN(C)Cc2cnn(-c3ccccc3)c2)n1C | 6.8
O=C(C#Cc1ccccc1)Nc1ccc(OC(F)(F)F)cc1 | -58.6
Cc1ccc(-c2nc3c(s2)CN(S(=O)(=O)c2ccc(F)cc2)CC3)cc1 | 6.3
Cc1ccc(Sc2ccc(C(=O)c3ccccc3)cc2)cc1 | -77.7*
CC(C)NC(=O)[C@H]1C[C@@H]2CN(C(=O)NC3CCCC3)C[C@H]1O2 | -27.6
C=CCN1CC(C(=O)N2CCN(c3nc(C)cc(C)n3)CC2)CC1=O (centres undefined) | -6.0
CN(Cc1cccnc1)C1CCN(C(=O)c2cccnc2)C(C(=O)O)C1 (centres undefined) | -4.6
CCc1nccc(-c2c(-c3ccccc3)ncn2CCN2CCOCC2)n1 | -80.1*
Cc1ccc(C)c(NCc2n[nH]c(=S)n2-c2ccccc2)c1 | 5.0
O=C(c1ccc2nonc2c1)N1CCN(c2ccccc2)CC1 | -25.9
Cc1ccc(S(=O)(=O)N(C)c2cncc(C(=O)N3CCN(c4cccc(C)c4)C(C)C3)c2)cc1 (centres undefined) | -45.4
CS(=O)(=O)N1CCC2O[C@@H](COc3cccnc3)CCC21 (some centres undefined) | 85.6
Cn1cc(N2CCC3(CCN(c4ncccn4)CC3)C2=O)cn1 | -3.0
CC(=O)Nc1ccc(C)c(NC(=S)Nc2ccc(Cl)c(Cl)c2)c1 | 23.4
CCCOc1ccc(-c2noc(-c3c(O)c4ccccc4[nH]c3=O)n2)cc1OC | 54.1
COc1ccc(S(=O)(=O)N(C)C[C@@H]2OCCCC[C@@H](C)Oc3ccc(NC(=O)Cc4ccccc4)cc3C(=O)N([C@@H](C)CO)C[C@@H]2C)cc1 | -32.1
CCc1ccc(NC(=O)C2=C(C)C(=O)OC23CCN(S(C)(=O)=O)CC3)cc1 | 18.0
SMILES | Tgondii IFNg
Nc1ccc(Oc2cc(C(F)(F)F)cc(C(F)(F)F)c2)cc1 | -27.7
Cc1ccc(S(=O)(=O)NCc2nc(-c3ccccc3)oc2C)cc1C | -105.6*
CNc1cc(CC2CCCNC2)ncn1 (centres undefined) | -6.8
COc1ccc(Cl)cc1C(=O)Nc1ccc(-c2nc(Cn3cc(C)cn3)c(C)o2)cc1 | 29.3
O=C(NCc1cc(Cl)c2c(c1)OCCCO2)c1cccc(Nc2ncccn2)c1 | -71.3*
O=C(Nc1cccnc1)c1cc(-c2cnc(N3CCCC3)nc2)cn1CC1CC1 | -2.3
Cc1ccc(Sc2ccc(NC(=O)Nc3ccc(OC(F)(F)F)cc3)cn2)cc1 | -66.8
NNC(=S)Nc1cc(C(F)(F)F)ccc1Cl | 27.8
Cc1ccsc1-c1nc(COc2ccc(S(C)(=O)=O)cc2)c(C)o1 | 1.5
COCCN1C(=O)CCc2cc(NS(=O)(=O)c3cc(C)ccc3C)ccc21 | -30.3
COc1c(F)cc(-c2nccn2CCn2cccn2)cc1Cl | 4.3
Cc1ccccc1-c1ccc2c(c1)O[C@H](CN(C)C(=O)Nc1ccc(C(F)(F)F)cc1)[C@@H](C)CN([C@H](C)CO)S2(=O)=O | -97.1*
COc1ccccc1CNc1nc(-c2nnc(-c3cccc(C)c3)o2)nc2ccccc12 | -89.8*
CCc1cc(C(=O)NC(C)c2cc3cc(Cl)ccc3o2)n(C)n1 (centres undefined) | -65.8
c1nc(NCC2CNCCOC2)c2[nH]cnc2n1 (centres undefined) | 11.1
CCOC(=O)C1CCN(C(=O)c2ccc(-c3csc(CC)n3)cc2)CC1 | 215.4
CC(=O)Nc1ccc(CN2C[C@H]3C(=O)Nc4ccccc4C(=O)N[C@@]3(C)C2)cc1 | -13.7
Cn1c(=O)c(-c2nc(-c3cccc(F)c3)no2)c(O)c2ccc(F)cc21 | 20.4
COCCC(=O)N1CCN(Cc2csc(C)n2)c2ncccc2C1 | 4.2
CS(=O)(=O)N[C@@H]1CCN(CC2CCOC2)[C@H]1Cc1ccccc1 (some centres undefined) | -3.3
O=C(Cn1ncc2c(N3CCN(c4ccccn4)CC3)ncnc21)Nc1ccc(Cl)cn1 | -82.9*
CC(C)C(NC(=O)CN1C[C@@H](C)O[C@@H](C)C1)c1nccn1C (some centres undefined) | -5.6
CC(=O)O[C@H]1C(=O)[C@@]2(C)[C@H]([C@H](OC(=O)c3ccccc3)[C@]3(O)C[C@H](OC(=O)[C@H](O)C(NC(=O)c4ccccc4)c4ccccc4)C(C)=C1C3(C)C)[C@]1(OC(C)=O)CO[C@@H]1C[C@@H]2O (some centres undefined) | -95.5*
CS(=O)(=O)N1C[C@@H]2COC[C@@]2(COc2cccnc2)C1 | 6.5
O=C(c1ccccc1F)N1C[C@@H]2CN(c3cnccn3)CC[C@H]2C1 | -0.1
SMILES | Tgondii IFNg
O=c1[nH]cc(F)c(=O)[nH]1 | -96.3*!
CCC(=O)Nc1ccc2c(c1)OC[C@H](C)N(Cc1ccccc1)C[C@H](C)[C@@H](OC)CN(C)C2=O | 173.4
COc1cc(C(=O)Nc2scc3c2c(=O)oc2ccccc23)cc(OC)c1OC | 41.2
O=C(c1cc(-c2ccncc2)n[nH]1)N1CCN(C(=O)c2cccc3[nH]ccc23)CC1 | 16.6
CC1CN(CCCn2c3ccccc3c3ccccc32)CC(C)N1 (centres undefined) | -4.0
Cc1cccc(S(=O)(=O)N2CC3CCC2C3Oc2cccnc2)c1 (centres undefined) | -26.9
CCOC(=O)C1CCCN(C(=O)c2nc(-c3ccc(C)cc3)n3c2CCCCC3)C1 (centres undefined) | 222.9
Cc1ccc(-c2cnc3ccccc3n2)cc1NC(=O)c1ccc(Br)o1 | 324.8
CC(C)(C)c1cc(C(=O)N2CCC3(CC2)CC(O)(c2ccc(F)cc2)CO3)n[nH]1 (centres undefined) | -57.9
COCc1cncc2c1CCN(C(=O)C1CCOCC1)C2 | 8.4
CN(C)Cc1ccc(S(=O)(=O)n2ccc(/C=C/C(=O)NO)c2)cc1 | -80.6*
NC(=O)C(c1ccccc1)C1CCCC1 (centres undefined) | 10.1
CC(C)CN1C(=O)N(C2Cc3ccccc3C2)C(=O)C12CCN(Cc1ccsc1)CC2 | 8.8
COc1ccc(-c2nnc3sc(C4COc5ccccc5O4)nn23)cc1OC (centres undefined) | -40.7
CCN1CCC2(CN(c3ncccn3)CC23CCN(Cc2ccccn2)CC3)C1=O (centres undefined) | -34.9
CC(=O)C(C)(C)OC(=O)NCCc1ccc(Cl)cc1 | -76.5*
CCOc1ccc(-c2nc(Cn3ccn4nc(-c5ccc6c(c5)OCO6)cc4c3=O)c(C)o2)cc1OC | 53.6
Cc1noc(C)c1-c1nc2c([nH]1)CC(c1ccc(Cl)cc1)CNC2=O (centres undefined) | -56.3
COc1ncccc1-c1ccc(NC(=O)c2cccnc2)c(C)c1 | -84.9*
Cc1ccc2c(C)c(C(=O)N3CCC4(CN(C)C(=O)O4)C3)oc2c1 (centres undefined) | 3.7
CCc1nc(OCC(=O)NCc2ccc(OC)cc2)c2ccccc2n1 | 12.3
OCCCn1cnc(-c2ccccc2)c1-c1cccc2c1OCO2 | 61.0
O=C(Nc1ccc2c(c1)CN(Cc1ccccc1)C2)c1cnc(N2CCOCC2)nc1 | -95.5*
Cc1ccc(-n2c(SCc3nc(-c4ccccc4Cl)oc3C)nc3c(=O)[nH]cnc32)cc1 | -35.5
CC(=O)c1[nH]c(C)c(C(=O)N2CC(OCc3ccccc3F)C2)c1C | 2.7
O=C(Cn1ncc2c(N3CCCCCC3)ncnc21)NCc1ccccc1Cl | 36.9
Cc1oc(-c2ccc(NC(=O)c3ccc4c(c3)OCO4)cc2)nc1Cn1cccn1 | -90.6*
CN(C)C(=O)CN1[C@@H]2CCN(C(=O)CC3CC3)CC[C@@H]2Oc2ccccc2S1(=O)=O | -4.9
COc1cc(N2Cc3cncn3CC(COCC(C)C)C2)ncn1 (centres undefined) | 20.7

Source: PubChem
